Source: PubChem BioAssay (NCI)
About 83,000 compounds went through this panel and 20% of them were active in at least one assay; those are over-represented in the sample as a whole.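 Method: cells in 96-well plates; compound added at one concentration; 48 h incubation; percent growth measured; values under 10 scored active.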 Activity calls are given as the source filed them.

Tests used:
Experiment in all cases: NCI-60 one-dose screen, 48 h (100 = growth as untreated, 0 = no growth, -100 = all killed)
Details in all cases: 10 µM unless noted
[1] = tested on: NCI-H23 lung
[2] = tested on: NCI-H226 lung
[3] = tested on: NCI-H322M lung
[4] = tested on: HOP-62 NSCLC
[5] = tested on: NCI-H460 lung
[6] = tested on: HOP-92 NSCLC
[7] = tested on: NCI-H522 lung
[8] = tested on: A549/ATCC NSCLC
[9] = tested on: 786-0 renal
[10] = tested on: COLO 205 colon

Measured: growth

CC(C)C1=NOC(=O)C1=Cc1cn(-c2ccccc2)nc1-c1ccc(F)cc1
inactive: [1] 95.6% | [2] 93.7% | [3] 94.9% | [4] 90.1% | [5] 76.8% | [6] 89.8% | [7] 66.5% | [8] 81.4% | [9] 77.4% | [10] 94.4%

CCOc1nc(-c2ccccc2)cc2c(O)c(C(=O)N/N=C/c3ccccc3)[nH]c(=O)c12
inactive: [1] 111% | [2] 106% | [3] 128% | [4] 115% | [5] 114% | [6] 107% | [7] 74.4% | [8] 114% | [9] 112% | [10] 111%

COc1ccc(OC)c(-c2nc(SCC(=O)c3ccc(C#N)cc3)[nH]c(=O)c2C#N)c1
inactive: [1] 98.1% | [2] 101% | [3] 105% | [4] 99.7% | [5] 112% | [6] 99% | [7] 90.4% | [8] 103% | [9] 101% | [10] 86.9%

COc1ccc(/C=N\Nc2nc(SCCC(C)C)nc(-c3ccc(OC)cc3)c2C#N)cc1
active: [9] -2.8%
inactive: [1] 72.1% | [2] 88.9% | [3] 80.8% | [4] 18.4% | [5] 13.9% | [6] 63.2% | [7] 60.5% | [8] 70.9% | [10] 68%

CC(=O)Oc1ccc(C)cc1C
inactive: [1] 103% | [2] 107% | [3] 108% | [4] 105% | [5] 115% | [6] 105% | [7] 101% | [8] 100% | [9] 100% | [10] 125%

N#Cc1ccc(O)c(C2=NCC(c3cccc(Oc4ccccc4)c3)O2)c1 (stereo not given)
active: [4] 2.94% | [5] 4.55% | [7] -11.9% | [8] -0.648%
inactive: [1] 41.1% | [2] 45.2% | [3] 41.7% | [6] 36.8% | [9] 26.4% | [10] 14.7%

COc1cc(OC)c(NC(=O)c2cc3ccccc3cc2O)cc1Cl
active: [6] -31.2% | [7] -19.9%
inactive: [1] 10.7% | [2] 77% | [3] 40.2% | [4] 68.2% | [5] 11.2% | [8] 32.1% | [9] 27.4% | [10] 66.6%

O=S(=O)(Nc1cc(Cl)ccc1Cl)c1ccc(-c2cnc(C3CC3)o2)cc1
active: [7] 0.738%
inactive: [1] 52.8% | [2] 40.3% | [3] 59.4% | [4] 39.8% | [5] 24.8% | [6] 40.4% | [8] 45.2% | [9] 33% | [10] 43.5%

Cc1c(-c2ccc(O)cc2)n(Cc2ccc(OCCN3CCCCCC3)cc2)c2ccc(O)cc12
inactive: [1] 77% | [2] 89.7% | [3] 92.3% | [4] 80.6% | [5] 89.3% | [6] 59.3% | [7] 75.5% | [8] 72.5% | [9] 75.7% | [10] 106%

COc1cc(/C=C/C(=O)c2ccc(F)cc2)ccc1OCCCCOc1ccc(/C=C/C(=O)c2c(C)nc3ccccc3c2C)cc1OC
inactive: [1] 74.9% | [2] 69.4% | [3] 103% | [4] 90.2% | [5] 104% | [6] 84.5% | [7] 59.1% | [8] 76.9% | [9] 86.7% | [10] 119%

Cc1ccc(-c2nc([P+](c3ccccc3)(c3ccccc3)c3ccccc3)c(S(=O)(=O)c3ccc(C)cc3)o2)cc1
active: [5] 4.75% | [6] -7.71% | [7] 4.04% | [9] -18.7% | [10] -38.1%
inactive: [1] 15% | [2] 46.9% | [3] 57.2% | [4] 17.7% | [8] 27.5%

CCNCCNc1cc(C2CCCCC2)c(C#N)c2nc3ccccc3n12
inactive: [1] 44.7% | [2] 15.3% | [4] 16.1%
active: [3] -3.13% | [5] -23.4% | [6] -24.5% | [7] -9.52% | [8] 3.05% | [9] 4.62% | [10] -52.8%

CCOC(=O)c1csc(NC(=O)COc2ccc(/C=C3\Oc4ccccc4C3=O)cc2)n1
inactive: [1] 86.5% | [2] 108% | [3] 95.4% | [4] 72.6% | [5] 95.4% | [6] 102% | [7] 55.1% | [8] 88.7% | [9] 68.4% | [10] 112%

NC(=O)c1c(NC(=O)c2ccc3ccccc3c2)sc2c1CCC(=O)C2
inactive: [1] 35.4% | [2] 91.8% | [3] 94.9% | [4] 99.9% | [5] 92.6% | [6] 83.6% | [7] 10.5% | [8] 95.5% | [9] 99.6% | [10] 58.4%

CC(C)c1ccc(-n2c(=S)[nH]c3sc4cc(O)ccc4c3c2=O)cc1
inactive: [1] 98.6% | [2] 92.5% | [3] 90.4% | [4] 102% | [5] 101% | [6] 80.2% | [7] 99.9% | [8] 106% | [9] 103% | [10] 102%

C#CCOC(=O)/C=C/c1cn(-c2ccccc2)nc1-c1ccc(OC)cc1
inactive: [1] 89.1% | [2] 81.6% | [3] 99.4% | [4] 93% | [5] 95.1% | [6] 60.8% | [7] 50% | [8] 77.5% | [9] 98.9% | [10] 121%

O=C(NCCCl)Nc1ncccc1OCc1ccccc1
inactive: [1] 99.6% | [2] 104% | [3] 92.4% | [4] 100% | [5] 101% | [6] 103% | [7] 85.3% | [8] 103% | [9] 100% | [10] 106%

OCCn1cc(-c2nc(-c3c[nH]c4ncccc34)cs2)c2ccccc21
inactive: [1] 71.9% | [2] 58% | [3] 74.8% | [4] 74.7% | [5] 78.6% | [6] 58% | [7] 58.6% | [8] 77.5% | [9] 95.1% | [10] 85.9%

O=C(Nc1cccc(Cl)c1)Nc1cccc(Cn2c(=O)[nH]c3ccc(Oc4ncccn4)cc3c2=O)c1
inactive: [1] 33.1% | [2] 64.4% | [3] 66.1% | [4] 64.8% | [5] 42.8% | [6] 43.7% | [7] 25.6% | [8] 40.4% | [9] 71.4% | [10] 48.3%

CCOC(=O)C(=O)C(C(=O)OCC)c1ccccc1 (stereo not given)
inactive: [1] 107% | [2] 107% | [3] 110% | [4] 107% | [5] 110% | [6] 107% | [7] 101% | [8] 122% | [9] 93.3% | [10] 118%

C=C1C(=O)O[C@H]2[C@H]1CC/C(COC(=O)/C=C\C(=O)NCc1ccc(Cn3c(=O)sn(CCI)c3=O)cc1)=C\CC[C@@]1(C)O[C@@H]21
active: [7] -84% | [10] -32.8%
inactive: [1] 84.1% | [2] 83% | [3] 86.6% | [4] 130% | [5] 91.9% | [6] 46% | [8] 98.1% | [9] 37.4%

O=C(CSc1nc2sc3c(c2c(=O)n1-c1ccccc1)CCCCC3)N/N=C/c1cccc([N+](=O)[O-])c1
inactive: [1] 54.4% | [2] 94.4% | [3] 79% | [4] 53% | [5] 19.6% | [6] 73.2% | [7] 53.5% | [8] 27.8% | [9] 80.7% | [10] 89.1%

COc1ccc2c(c1)c(-c1nc(-c3c[nH]c4ccncc34)cs1)cn2C
inactive: [1] 46.3% | [2] 48.7% | [6] 35.8%
active: [3] -31% | [4] -82.7% | [5] -78.2% | [7] -71.3% | [8] -85.9% | [9] -91.6% | [10] -81.7%

CSc1nc(N)c(NS(=O)(=O)c2ccc(C(C)=O)cc2)c(=O)[nH]1
inactive: [1] 95.5% | [2] 103% | [3] 100% | [4] 105% | [5] 103% | [6] 103% | [7] 99.6% | [8] 102% | [9] 78.9% | [10] 98.6%

Nc1c(C(=O)Nc2ccncc2)sc2nc3c(cc12)C(O)CCC3 (stereo not given)
inactive: [1] 93.3% | [2] 90.2% | [3] 84.1% | [4] 98.7% | [5] 102% | [6] 88.2% | [7] 78.8% | [8] 91.9% | [9] 93.8% | [10] 113%
